In PubChem BioAssay AID1272365 (Small Molecule Screening Facility, UW Madison, 2018):
Values joined by “and” are separate entries in the source; they are usually repeats but may differ in a detail not shown here. Equal entries are not always repeated. In all, about 430,000 compounds went through this assay and about 2,600 (0.6%) were called active. Rule as the data show it: active = inhibition mostly above about 37% (no sharp cut-off); inactive = mostly below about 20%. What follows is part of a selection rich in actives, with near analogues and random picks from the rest.

What follows are compounds tested on PriA–SSB C-terminal tail interaction (Klebsiella pneumoniae) (assay: inhibitors of Klebsiella pneumoniae PriA binding to SSB C-terminal tail, primary screen, biochemical, AlphaScreen (AID 1272365;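 as to inhibition: plate controls were negative control peptide for no effect and reference peptide for full effect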)). Settings: AlphaScreen SSBct-PriA binding, biotinylated peptide; at 33 µM, hits give high values.
In the case of Cn1ccnc1S(=O)(=O)C1CCN(C(=O)c2ccc3nsnc3c2)CC1, the inhibition is reported as -12% (inactive).
In the case of CCC(=O)Nc1ccc(-c2nc3ccccc3o2)cc1, the inhibition is reported as -11% (inactive).
With COc1ccc(-n2nnc(C(=O)OCc3ccccc3C)c2C)cc1 the inhibition was -5% (inactive).
For Cc1ccc(-c2csc(NC(=O)[C@H](C(C)C)N3C(=O)c4ccccc4C3=O)n2)cc1, the inhibition was -1% (inactive).
With c1ccc(OCc2nc(-c3ccccn3)n[nH]2)cc1 the inhibition was 104% (active).
With COc1ccc(SCCC(=O)Nc2nc(-c3ccccn3)cs2)cc1 the inhibition was 81% (active).
For Cn1nnc2c(N3CC(C(=O)Nc4ccc5cn[nH]c5c4)C3)ncnc21, the inhibition was 2% (inactive).
COc1ccc(OC)c(Nc2nc(CC(=O)N3CCN(c4ncccn4)CC3)cs2)c1 was tested, and the inhibition was 19% (active).
For Cc1ccccc1-n1c(O)c(C=CC=Nc2ccccc2)c(=O)[nH]c1=O, the inhibition was 4.92% (inactive).
For CCc1nc2ccccc2c(=O)n1N=Cc1ccc(OC)cc1, the inhibition was 4.76% (inactive).
O=C(NCc1ccc2c(c1)OCO2)C(=O)NC[C@H](O)c1cccc2ccccc12 was tested, and the inhibition was -1% (inactive).
CCCS(=O)(=O)N1CCc2ccc(NC(=O)c3ccc(Br)o3)cc2C1 was tested, and the inhibition was -14% (inactive).
In the case of O=C(c1ccc(S(=O)(=O)N2CCCCC2)cc1)N(c1cccc(Cl)c1)C1C=CS(=O)(=O)C1 (configuration not stated), the inhibition is reported as -8% (inactive).
CC(C)CCN1C(=O)C(C)(C)COc2cc(NC(=O)CN3C(=O)c4ccccc4C3=O)ccc21 was tested, and the inhibition was -6% (inactive).
With COCCOCc1ccc(O)c2ncccc12 the inhibition was 114% (active).
In the case of CC(C)CS(=O)(=O)C1CN(C(=O)c2ccc3nsnc3c2)C1, the inhibition is reported as -14% (inactive).
In the case of Cc1ccc2c(CC(=O)NCc3ccccc3Cl)cc(=O)oc2c1, the inhibition is reported as -3% (inactive).
CCN(CC)CCC(c1ccc2c(c1)OCO2)c1c(OC)cc(OC)c2c(-c3ccccc3)cc(=O)oc12 (configuration not stated) was tested, and the inhibition was 24.5% (inactive).
For CC(C)(C)NC(=O)COC(=O)c1cc(Cl)ccc1[N+](=O)[O-], the inhibition was 6.97% (inactive).
In the case of CCCCC[n+]1ccn(C2=C([O-])c3ccccc3C(=O)C2=NS(=O)(=O)c2ccccc2)c1, the inhibition is reported as -14.3% (inactive).
For CCCN1CCCc2cc(CCNC(=O)C(=O)Nc3ccc(OC(F)(F)F)cc3)ccc21, the inhibition was -6% (inactive).
For COc1cc(OC)c(OC)cc1/C=C1/C(=O)NC(=N)N1C, the inhibition was -14.1% (inactive).
With Cc1ccc2cccc(C(=O)N3CC(S(=O)(=O)Cc4ccco4)C3)c2n1 the inhibition was -1% (inactive).
CC(NC(=O)c1ccco1)C(=O)Nc1nc(-c2ccccn2)cs1 (configuration not stated) was tested, and the inhibition was 74.4% (active).
In the case of CC(=O)NC(Cc1ccccc1)C(=O)NC1CCN(c2ncccc2[N+](=O)[O-])CC1 (configuration not stated), the inhibition is reported as -3.58% (inactive).
With OC(COCc1ccco1)CN1CCN(c2ccccc2)CC1 (configuration not stated) the inhibition was -2.32% (inactive).
With Cn1cc(S(=O)(=O)Nc2ccc(CC(=O)N3CCOCC3)cc2)cn1 the inhibition was 6% (inactive).
O=C(C[C@H]1C/C=C/CCCC(=O)OC[C@H]2CCCN2C1=O)NCCO was tested, and the inhibition was -5.28% (inactive).
For Cc1ccccc1-c1nc(CSc2nc(C)c(Cc3ccccc3)c(=O)[nH]2)c(C)o1, the inhibition was 7% (inactive).
For O=C(CSc1cccc2cccnc12)Nc1ccc(Br)cc1, the inhibition was 27.6% (inactive).
For CC1CCN(c2ccc(C(=O)Nc3nnc(C4CC4)s3)cc2[N+](=O)[O-])CC1, the inhibition was -10.1% (inactive).
With COc1ccc(OCC(O)CNc2ccc(C)cc2)cc1 (configuration not stated) the inhibition was 36% (active).
CCCN1CCCc2cc(CCNC(=O)Cc3ccc(OC)cc3)ccc21 was tested, and the inhibition was 57.9% (inactive).
In the case of CC(C)NC(=O)c1ccc(Sc2ccccc2)c([N+](=O)[O-])c1, the inhibition is reported as -10.4% (inactive).
O=C(CN1C(=O)COc2ccc(Cl)cc21)Nc1ccc(N2CCOCC2)cc1 was tested, and the inhibition was -6.86% (inactive).
With COCCN(Cc1ccncc1)C(=O)c1ccco1 the inhibition was -8% (inactive).
For CCCCn1c(NS(=O)(=O)c2ccc(Cl)cc2)c(S(=O)(=O)c2ccc(C)cc2)c2nc3ccccc3nc21, the inhibition was 54.8% (inactive).
With CC1(C)CC(=O)c2sc(NC(=O)C3CCCCN3S(C)(=O)=O)nc2C1 (configuration not stated) the inhibition was -7% (inactive).
For CCCNS(=O)(=O)c1ccc2c(c1)CCCN2C(C)=O, the inhibition was -6.74% (inactive).
With CCOc1ccc2nc(N(Cc3ccncc3)C(=O)Cc3ccc(F)cc3)sc2c1 the inhibition was 13% (inactive).
For COC(=O)C1CCN(C(=O)CCc2csc3nc(-c4ccc(OC)cc4)cn23)CC1, the inhibition was -11% (inactive).
With COc1ccc(CCN2COc3ccc4c(c3C2)O/C(=C\c2ccco2)C4=O)cc1OC the inhibition was 3% (inactive).
In the case of Cc1ccc(NC(=O)CSc2cccc3cccnc23)c(C)c1, the inhibition is reported as 79.3% (active).
With COc1ccc(CC2(C)OC(c3ccc(C(C)(C)C)cc3)=NN2C(C)=O)cc1 (configuration not stated) the inhibition was 62.5% (active).
In the case of Cc1cccc(-n2cnc(C(=O)Nc3cccnc3)c2)n1, the inhibition is reported as -12.9% (inactive).
CN1CCCc2cc(CCNC(=O)c3ccc(Br)cc3)ccc21 was tested, and the inhibition was 18% (inactive) and -16% (inactive).
For COc1ccc(S(=O)(=O)NCc2ccccc2-c2ccsc2)cc1Cl, the inhibition was -26% (inactive).
For Cc1ccc(Nc2nc(-c3ccccn3)cs2)cc1C, the inhibition was 108% (active).
Cc1ccc(N2CCn3c2nc2c3c(=O)n(CCN3CCOCC3)c(=O)n2C)cc1Cl was tested, and the inhibition was 0% (inactive).
With Cc1cccc2[nH]c(COc3ccc(F)cc3)nc12 the inhibition was -4% (inactive).
For CCc1ccc(S(=O)(=O)NN=Cc2ccc3c(c2)OCO3)cc1, the inhibition was -15.4% (inactive).
For C=CCOc1ccc(C(O)=C2C(=O)C(=O)N(CCOC)C2c2cccnc2)cc1 (configuration not stated), the inhibition was 0.46% (inactive).
In the case of O=C(NCCc1ccc(N2CCCC2)cc1)c1ccco1, the inhibition is reported as -19% (inactive).
For O=C(NCCc1ccoc1)C(=O)Nc1ccc(F)cc1F, the inhibition was 8% (inactive).
With Cc1cc(N2CCC(NC(=O)c3ccc4ncsc4c3)CC2)n[nH]1 the inhibition was -7% (inactive).
With CCOCC(=O)NCc1ccc2c(c1)cc(C)n2C the inhibition was 0.95% (inactive).
With c1ccc(-c2ccc(-c3csc4ncnc(N5CCCCCC5)c34)cc2)cc1 the inhibition was -3% (inactive).
With Cc1ccc2nc(N(CCN(C)C)C(=O)c3ccc(S(=O)(=O)N4CCCCCC4)cc3)sc2c1 the inhibition was 35% (active).
For CSc1ccc(NC(=O)c2ccccc2F)nn1, the inhibition was 2% (inactive).
For COc1cccc(NC(=O)C2C(c3ccccc3)C2(Cl)Cl)c1 (configuration not stated), the inhibition was -12.2% (inactive).
O=C(Cc1cc(=O)[nH]c(SCc2cccc(Cl)c2)n1)Nc1ccc2c(c1)OCCO2 was tested, and the inhibition was 12% (inactive).
In the case of COc1ccc(CCNC(=O)C(=O)Nc2ccc3c(c2)CCCN3C(=O)c2cccs2)cc1, the inhibition is reported as 1% (inactive).
For C=CCn1c(C)cc(C2=NNC(=NCC)SC2)c1C, the inhibition was 29.4% (inactive).
With FC(F)Sc1ccc(-c2csc(Nc3ccccc3)n2)cc1 the inhibition was -4% (inactive).
COc1ccc2cc(C(=O)N(CCc3cccs3)C3CC3)[nH]c2c1 was tested, and the inhibition was -1% (inactive).
With O=[N+]([O-])c1ccccc1NCc1ccccc1Cl the inhibition was -2.79% (inactive).
With O=C(c1ccc(OC(F)(F)F)cc1)N1CC(S(=O)(=O)C2CCCCC2)C1 the inhibition was -1% (inactive).
With Brc1c(-c2ccccc2)nc2n1CCC2 the inhibition was 57% (active).
In the case of COc1cc2nc(SCc3cc(=O)n4cc(Cl)ccc4n3)n3nc(C)nc3c2cc1OC, the inhibition is reported as -5% (inactive).
In the case of Cc1cc(C)c(S(=O)(=O)Nc2ccc3c(c2)CCCN3C(=O)c2ccco2)c(C)c1, the inhibition is reported as 0% (inactive).
With O=C(c1ccc([N+](=O)[O-])o1)N1CCN(c2ncnc3c2nnn3-c2cccc(F)c2)CC1 the inhibition was -10% (inactive).
In the case of O=C(Cn1nc(-c2ccc(F)cc2)c2sc(N3CCCC3)nc2c1=O)NCc1ccccc1Cl, the inhibition is reported as -4% (inactive).
With COc1ccccc1CNC(=O)CSc1nc2c(-c3ccccc3)c[nH]c2c(=O)n1C1CC1 the inhibition was -8% (inactive).
Cc1ccnc(N/C=C(/NC(=O)c2ccccc2)C(=O)N/N=C/c2ccc(Cl)cc2)n1 was tested, and the inhibition was “inactive”.
In the case of Cc1ccc(NS(=O)(=O)c2ccc(N/N=C/c3ccccc3OCC(=O)O)c([N+](=O)[O-])c2)c(C)c1, the inhibition is reported as “active”.
With Cc1cc(C)c2nc(N(CCCn3ccnc3)C(=O)c3ccco3)sc2c1 the inhibition was 95.7% (active).
c1ccc(-c2ccc(N3CCNCC3)nn2)nc1 was tested, and the inhibition was 100% (active).
For CCc1cc(=O)[nH]c2nnc(SCC#N)n12, the inhibition was -14% (inactive).
O=C(c1ccc(=O)[nH]n1)N1CCCC(Cc2nc(-c3ccsc3)no2)C1 (configuration not stated) was tested, and the inhibition was -8% (inactive).
For O=C(O)/C=C\C(=O)NCc1ccc2c(c1)OCO2, the inhibition was -5% (inactive).
With O[C@H](COc1cccc(Oc2ccccc2)c1)CN1CCN(c2ccccc2)CC1 the inhibition was 31% (active).
For N#Cc1nccnc1O[C@H]1CCCN(C(=O)c2ccc3nc[nH]c3c2)C1, the inhibition was -19% (inactive).
In the case of COc1ccc(C=Nc2cccc3ncccc23)cc1, the inhibition is reported as 86.5% (active).
With O=C(CCN1C(=O)C2C3C=CC(C3)C2C1=O)Nc1ccccc1F (configuration not stated) the inhibition was -14.1% (inactive).
Cc1ccc(C=NNC(=O)c2cccc(S(=O)(=O)Nc3cccc(Cl)c3)c2)o1 was tested, and the inhibition was -6.77% (inactive).
For Cc1ccc(CN2CC(C(=O)N3CCN(S(=O)(=O)c4ccccc4)CC3)CC2=O)cc1 (configuration not stated), the inhibition was -17.9% (inactive).
For O=C(NCCCn1ncccc1=O)c1cccc(C(F)(F)F)c1, the inhibition was -10% (inactive).
For O=C(COc1ccc(F)cc1)Nc1ccc2c(c1)N(C(=O)c1ccco1)CC2, the inhibition was 0% (inactive).
For COc1ccc(CCNS(=O)(=O)c2cccc([N+](=O)[O-])c2)cc1, the inhibition was 0.99% (inactive).
With Cc1c(N)nc(-c2ccccn2)nc1Cl the inhibition was 47.3% (inactive).
Cc1nn(-c2ccc(Nc3ccc(NC(=O)COc4ccccc4)cc3)nn2)c(C)c1C was tested, and the inhibition was -7% (inactive).
For Cc1ccccc1C(=O)NCC(c1ccco1)N1CCc2ccccc21 (configuration not stated), the inhibition was -7.16% (inactive).
In the case of O=C(Nc1nc(-c2ccc(Cl)cc2Cl)cs1)c1ccc(N2C(=O)CCC2=O)cc1, the inhibition is reported as 64% (active).
In the case of CCN(CC)c1ccc(C=NNS(=O)(=O)c2cccc([N+](=O)[O-])c2)cc1, the inhibition is reported as 46.5% (active).
CCCN1CCCc2cc(CCNC(=O)CCC3CCCC3)ccc21 was tested, and the inhibition was 63% (active).
For O=C1c2ccccc2C(=O)c2c1cccc2N1CCN(C/C=C/c2ccccc2)CC1, the inhibition was 68.2% (active).
For CCOC(=O)N1CCC(NC(=O)Cc2csc(Nc3ccc(F)cc3)n2)CC1, the inhibition was 2% (inactive).
